Results published in the supplement of paper PMC9925115.
Counter-ions that a name gives are not always drawn. ± gives the uncertainty stated by the source.

The compounds below were run on FLX1 (assay: cell viability z-score within plate (CellTiter-Glo), mean of 3 biological replicates; higher = higher viability relative to plate (less growth inhibition)). Conditions: 2 µM; time (hr): 120.
Experimental: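 FLX1 fibrolamellar carcinoma cells (DNAJB1-PRKACA fusion), 600 cells/well in 384-well plates, treated with a Selleck kinase inhibitor library (L1200) at 2 uM for 5 days (120 hr); viability by CellTiter-Glo. A z-score was computed within each plate and averaged over three biological replicates.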

Compound | cell viability z-score within plate
C=CC(=O)Nc1ccc2ncnc(Nc3ccc(OCc4cccc(F)c4)c(Cl)c3)c2c1 | 0.819 ± 0.26
COCCOc1ccc2c(c1)ncn2-c1ccc2cccc(N3CCC(N)CC3)c2n1 | 0.546 ± 0.4
Oc1cccc(-c2nc(N3CCOCC3)c3oc4ncccc4c3n2)c1 | -0.163 ± 0.28
Cc1cc(C)c(/C=C2\C(=O)Nc3ccccc32)[nH]1 [Semaxanib (SU5416)] | -1.17 ± 0.77
Nc1ccc(-c2ccc3ncc4ccc(=O)n(-c5cccc(C(F)(F)F)c5)c4c3c2)cn1 [Torin 2] | 0.796 ± 0.29
CCN(CC)CCCCNc1ncc2cc(-c3cc(OC)cc(OC)c3)c(NC(=O)NC(C)(C)C)nc2n1 | -0.321 ± 0.21
CNC(=O)c1cc(Oc2ccc(NC(=O)Nc3ccc(Cl)c(C(F)(F)F)c3)cc2)ccn1 [Sorafenib] | -1.7 ± 1.3
O=C(Nc1ccc(OC(F)(F)F)cc1)c1sccc1NCc1ccnc2ccccc12 | 0.792 ± 0.22
Cc1ccc(Nc2nccc(N(C)c3ccc4c(C)n(C)nc4c3)n2)cc1S(N)(=O)=O [Pazopanib] | -0.34 ± 0.86
Cc1[nH]c(/C=C2\C(=O)Nc3ccc(S(=O)(=O)N(C)c4cccc(Cl)c4)cc32)c(C)c1C(=O)N1CCN(C)CC1 | -0.214 ± 0.72
CC[C@@H]1C(=O)N(C)c2cnc(Nc3ccc(C(=O)N[C@H]4CC[C@H](N5CCN(CC6CC6)CC5)CC4)cc3OC)nc2N1C(C)C [Volasertib (BI 6727)] | -0.186 ± 0.53
COc1cc2c(Oc3ccc(NC(=O)C4(C(=O)Nc5ccc(F)cc5)CC4)cc3F)ccnc2cc1OCCCN1CCOCC1 | -0.77 ± 2.3
Cc1cc(Nc2cc(N3CCN(C)CC3)nc(Sc3ccc(NC(=O)C4CC4)cc3)n2)n[nH]1 [Tozasertib (VX-680, MK-0457)] | 0.324 ± 0.42
COc1cc2ncnc(Nc3cccc(Cl)c3)c2cc1OC [AG-1478 (Tyrphostin AG-1478)] | -0.29 ± 0.52
Cc1nc(Nc2ncc(C(=O)Nc3c(C)cccc3Cl)s2)cc(N2CCN(CCO)CC2)n1 [Dasatinib] | -1.19 ± 0.2
CN1CCN(Cc2ccc(-c3cnc4[nH]cc(-c5ccc6[nH]ccc6c5)c4c3)cc2)CC1 | -0.36 ± 0.19
Cn1sc(=O)n(Cc2ccccc2)c1=O | 1.12 ± 0.94
CNC(=O)c1ccccc1Nc1nc(Nc2ccc(N3CCOCC3)cc2OC)ncc1Cl | 1.3 ± 1.2
CN1CCC(COc2cnc(-c3cccc(Cn4nc(-c5cccc(C#N)c5)ccc4=O)c3)nc2)CC1 | -0.645 ± 0.46

Compound | cell viability z-score within plate
Cc1cn(-c2cc(NC(=O)c3ccc(C)c(Nc4nccc(-c5cccnc5)n4)c3)cc(C(F)(F)F)c2)cn1 [Nilotinib (AMN-107)] | 0.322 ± 0.59
COc1ccc(-c2ccc3c(N4CCOC[C@@H]4C)nc(N4CCOC[C@@H]4C)nc3n2)cc1CO | 0.926 ± 0.45
COc1cc(F)c(F)c(Nc2ccc(I)cc2F)c1NS(=O)(=O)C1(C[C@H](O)CO)CC1 [Refametinib (RDEA119, Bay 86-9766)] | -1.34 ± 1.7
C#Cc1cccc(Nc2ncnc3cc(OCCOC)c(OCCO)cc23)c1 | -0.584 ± 1.3
CNC(=O)c1cc(COc2nnc(Nc3ccc(Cl)cc3)c3ccoc23)ccn1 [Telatinib] | -1.65 ± 1.2
CO[C@@H](C(=O)N1Cc2[nH]nc(NC(=O)c3ccc(N4CCN(C)CC4)cc3)c2C1)c1ccccc1 | 0.348 ± 0.073
COc1cc(Nc2ncc3c(n2)-c2ccc(Cl)cc2C(c2c(F)cccc2OC)=NC3)ccc1C(=O)O [Alisertib (MLN8237)] | 0.451 ± 0.63
Nc1ncnc2c1c(-c1cnc3[nH]ccc3c1)nn2C1CCCC1 | -0.241 ± 0.65
CS(=O)(=O)CCNCc1ccc(-c2ccc3ncnc(Nc4ccc(OCc5cccc(F)c5)c(Cl)c4)c3c2)o1 | 0.842 ± 0.23
N#Cc1c(O)c2c(-c3ccc(-c4ccccc4O)cc3)csc2[nH]c1=O | 0.457 ± 0.29
COc1cc2nccc(Oc3ccc(NC(=O)Nc4cc(C)on4)c(Cl)c3)c2cc1OC [Tivozanib (AV-951)] | -0.573 ± 0.16
COc1ccc(-c2ccc3c(N4CCOCC4)nc(N4C[C@@H](C)O[C@@H](C)C4)nc3n2)cc1CO | 0.495 ± 0.19
Nc1cccc(-c2cc3c(Oc4cccc(O)c4)ncnc3[nH]2)c1 | -0.5 ± 0.21
Nc1ccc(C(=O)Nc2cccc(-c3nc(N4CCOCC4)c4oc5ncccc5c4n3)c2)cn1 | 0.775 ± 0.24
FC(F)c1nc2ccccc2n1-c1nc(N2CCOCC2)nc(N2CCOCC2)n1 | 0.852 ± 0.61
CS(=O)(=O)CCNCc1ccc(-c2ccc3ncnc(Nc4ccc(OCc5cccc(F)c5)c(Cl)c4)c3c2)o1 [Lapatinib] | 0.823 ± 0.37
N=C(N)NC(=N)NCCc1ccccc1 [Phenformin HCl] | 1.08 ± 0.3
CNC(=O)c1nn(C)c2c1C(C)(C)Cc1cnc(Nc3ccc(N4CCN(C)CC4)cc3)nc1-2 | 0.949 ± 0.33
CNC(=O)c1cc(Oc2ccc(NC(=O)Nc3ccc(Cl)c(C(F)(F)F)c3)c(F)c2)ccn1 [Regorafenib (BAY 73-4506)] | 2 ± 0.81

These compounds were tested on FLX1 + dox-induced PRKAR1A G325D (assay: difference in log2 fold change of viability vs plate median (dox-induced PRKAR1A G325D minus uninduced); higher = compound less effective when PKA is inhibited). Conditions: concentration: not stated (2 or 5 uM); 5 days.
Experimental: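 For each plate a log2 fold change vs the plate median was derived, and the values without dox were subtracted from those with dox, averaged over three biological replicates.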

Compound | difference in log2 fold change of viability
C=CC(=O)Nc1ccc2ncnc(Nc3ccc(OCc4cccc(F)c4)c(Cl)c3)c2c1 | -0.53
COCCOc1ccc2c(c1)ncn2-c1ccc2cccc(N3CCC(N)CC3)c2n1 | -0.262
Oc1cccc(-c2nc(N3CCOCC3)c3oc4ncccc4c3n2)c1 | 0.496
Cc1cc(C)c(/C=C2\C(=O)Nc3ccccc32)[nH]1 [Semaxanib (SU5416)] | 0.256
Nc1ccc(-c2ccc3ncc4ccc(=O)n(-c5cccc(C(F)(F)F)c5)c4c3c2)cn1 [Torin 2] | 0.605
CCN(CC)CCCCNc1ncc2cc(-c3cc(OC)cc(OC)c3)c(NC(=O)NC(C)(C)C)nc2n1 | -0.527
CNC(=O)c1cc(Oc2ccc(NC(=O)Nc3ccc(Cl)c(C(F)(F)F)c3)cc2)ccn1 [Sorafenib] | 0.0478
O=C(Nc1ccc(OC(F)(F)F)cc1)c1sccc1NCc1ccnc2ccccc12 | 0.386
Cc1ccc(Nc2nccc(N(C)c3ccc4c(C)n(C)nc4c3)n2)cc1S(N)(=O)=O [Pazopanib] | 0.0453
Cc1[nH]c(/C=C2\C(=O)Nc3ccc(S(=O)(=O)N(C)c4cccc(Cl)c4)cc32)c(C)c1C(=O)N1CCN(C)CC1 | 0.163
CC[C@@H]1C(=O)N(C)c2cnc(Nc3ccc(C(=O)N[C@H]4CC[C@H](N5CCN(CC6CC6)CC5)CC4)cc3OC)nc2N1C(C)C [Volasertib (BI 6727)] | -0.0557
COc1cc2c(Oc3ccc(NC(=O)C4(C(=O)Nc5ccc(F)cc5)CC4)cc3F)ccnc2cc1OCCCN1CCOCC1 | -0.0914
Cc1cc(Nc2cc(N3CCN(C)CC3)nc(Sc3ccc(NC(=O)C4CC4)cc3)n2)n[nH]1 [Tozasertib (VX-680, MK-0457)] | -0.00164
COc1cc2ncnc(Nc3cccc(Cl)c3)c2cc1OC [AG-1478 (Tyrphostin AG-1478)] | 0.0422
Cc1nc(Nc2ncc(C(=O)Nc3c(C)cccc3Cl)s2)cc(N2CCN(CCO)CC2)n1 [Dasatinib] | 0.18
CN1CCN(Cc2ccc(-c3cnc4[nH]cc(-c5ccc6[nH]ccc6c5)c4c3)cc2)CC1 | -0.00541
Cn1sc(=O)n(Cc2ccccc2)c1=O | 0.221
CNC(=O)c1ccccc1Nc1nc(Nc2ccc(N3CCOCC3)cc2OC)ncc1Cl | -1.51
CN1CCC(COc2cnc(-c3cccc(Cn4nc(-c5cccc(C#N)c5)ccc4=O)c3)nc2)CC1 | -0.973

Compound | difference in log2 fold change of viability
Cc1cn(-c2cc(NC(=O)c3ccc(C)c(Nc4nccc(-c5cccnc5)n4)c3)cc(C(F)(F)F)c2)cn1 [Nilotinib (AMN-107)] | 0.157
COc1ccc(-c2ccc3c(N4CCOC[C@@H]4C)nc(N4CCOC[C@@H]4C)nc3n2)cc1CO | 1.55
COc1cc(F)c(F)c(Nc2ccc(I)cc2F)c1NS(=O)(=O)C1(C[C@H](O)CO)CC1 [Refametinib (RDEA119, Bay 86-9766)] | 0.183
C#Cc1cccc(Nc2ncnc3cc(OCCOC)c(OCCO)cc23)c1 | -0.763
CNC(=O)c1cc(COc2nnc(Nc3ccc(Cl)cc3)c3ccoc23)ccn1 [Telatinib] | 0.0582
CO[C@@H](C(=O)N1Cc2[nH]nc(NC(=O)c3ccc(N4CCN(C)CC4)cc3)c2C1)c1ccccc1 | 0.428
COc1cc(Nc2ncc3c(n2)-c2ccc(Cl)cc2C(c2c(F)cccc2OC)=NC3)ccc1C(=O)O [Alisertib (MLN8237)] | -0.903
Nc1ncnc2c1c(-c1cnc3[nH]ccc3c1)nn2C1CCCC1 | 0.363
CS(=O)(=O)CCNCc1ccc(-c2ccc3ncnc(Nc4ccc(OCc5cccc(F)c5)c(Cl)c4)c3c2)o1 | 0.519
N#Cc1c(O)c2c(-c3ccc(-c4ccccc4O)cc3)csc2[nH]c1=O | 0.134
COc1cc2nccc(Oc3ccc(NC(=O)Nc4cc(C)on4)c(Cl)c3)c2cc1OC [Tivozanib (AV-951)] | -0.0533
COc1ccc(-c2ccc3c(N4CCOCC4)nc(N4C[C@@H](C)O[C@@H](C)C4)nc3n2)cc1CO | 0.463
Nc1cccc(-c2cc3c(Oc4cccc(O)c4)ncnc3[nH]2)c1 | -0.478
Nc1ccc(C(=O)Nc2cccc(-c3nc(N4CCOCC4)c4oc5ncccc5c4n3)c2)cn1 | 0.262
FC(F)c1nc2ccccc2n1-c1nc(N2CCOCC2)nc(N2CCOCC2)n1 | 0.435
CS(=O)(=O)CCNCc1ccc(-c2ccc3ncnc(Nc4ccc(OCc5cccc(F)c5)c(Cl)c4)c3c2)o1 [Lapatinib] | 0.129
N=C(N)NC(=N)NCCc1ccccc1 [Phenformin HCl] | -0.0569
CNC(=O)c1nn(C)c2c1C(C)(C)Cc1cnc(Nc3ccc(N4CCN(C)CC4)cc3)nc1-2 | 0.64
CNC(=O)c1cc(Oc2ccc(NC(=O)Nc3ccc(Cl)c(C(F)(F)F)c3)c(F)c2)ccn1 [Regorafenib (BAY 73-4506)] | -0.347
